# Results filed as inconclusive are left out. Unmarked numbers belong to inactive results. Activity calls are given as the source filed them. The call rests on the fitted dose curve; in most records, active means well fitted activation curve with a large enough effect in the repeat runs; inconclusive means weak or mixed curves; inactive means flat fitted curve, though single readings scatter.
# Assay: A CellTox Green Cytotoxicity Assay to monitor cytotoxicity in HepG2 cells - 40 hour (AID 1224879); further: nearly all actives have a fitted effect of over 40% in size
# Conditions: CellTox Green fluorescence; series mostly up to 76.8 µM; cytotoxicity increase: at the top concentration
# Description: National Center for Advancing Translational Sciences [NCATS]
# NIH Chemical Genomics Center [NCGC]
# U.S. Environmental Protection Agency [EPA]
# National Institutes of Environmental Health Sciences [NIEHS]
# National Toxicology Program [NTP]
# Cell-based models are critical for drug discovery. Determining the natural cytotoxic effects resulting from test compounds is an essential research activity. A CellTox Green Cytotoxicity Assay to monitor cytotoxicity in real time of continues cell culture during 40 hours of the compound treatment was used to screen Tox21 10K library compounds in HepG2 cells. CellTox Green Cytotoxicity Assay is a nonlytic, homogeneous, biofluorescent method to measure cytotoxicity in cell culture after experimental manipulation. The assay system uses a proprietary asymmetric cyanine dye that is excluded from viable cells but preferentially stains the dead cell's DNA. […] Viable cells produce no appreciable increases in fluorescence. Therefore, the fluorescence signal produced by the binding interaction with dead cell DNA is proportional to cytotoxicity.
# The mixture of HepG2 cell suspension and reagents were dispensed at 600cells/6 ul/well in 1536-well tissue culture treated black solid bottom plates using a Multidrop dispenser. After the assay plates were incubated at a 37 C/5% CO2 incubator for 5 hours, 23 nL of compounds dissolved in DMSO, positive and negative controls was transferred to the assay plate by a pintool work station. The plates were incubated at 37 C for 40 hours. The fluorescence intensity were measured at 0h, 8h, 16h, 24h, 32h and 40h time points using ViewLux plate reader during compound treatment.
# On the % scale 0 is the no-effect control and ±100 the full control effect; potency means the concentration at half of the fitted maximal effect.
Structure (SMILES),cytotoxicity increase,Potency
CC1(C)O[C@@H]2C[C@H]3[C@@H]4CCC5=CC(=O)CC[C@]5(C)[C@@]4(F)[C@@H](O)C[C@]3(C)[C@]2(C(=O)CCl)O1,-9.16% [at 35.3 µM],–
FC(F)(F)c1ccccc1,-1.68%,–
COc1cc(N)c(Cl)cc1C(=O)NC1CCN(Cc2ccccc2)CC1,14.2% [at 35.3 µM],–
CC(CNC1CCCCC1)OC(=O)c1ccccc1 (stereo not given),-0.207% [at 35.3 µM],–
O=C(C(Cl)Cl)N1CCOC12CCCCC2,-14%,–
OC[C@H]1O[C@@H](O[C@H]2[C@H](O)[C@@H](O)[C@H](O)O[C@@H]2CO)[C@H](O)[C@@H](O)[C@H]1O,-0.651%,–
COC(=O)C(C)O (stereo not given),-1.19%,–
CC(C)C(=O)OC/C=C/c1ccccc1,0.803%,–
Cc1ncc(CO)c(CN)c1O,-0.769% [at 35.3 µM],–
ICCc1ccccc1,6.79%,–
CN1CCN(N)CC1,9.93% [at 35.3 µM],–
CCCNC(C)C(=O)Nc1c(C)csc1C(=O)OC (stereo not given),-25.2% [at 35.3 µM],–
Cc1nnc(SCC2=C(C(=O)O)N3C(=O)[C@@H](NC(=O)Cn4cnnn4)[C@H]3SC2)s1,-6.83% [at 35.3 µM],–
OCCN(CCO)CCN(CCO)CCO,-3.52%,–
Cc1cc2c(s1)Nc1ccccc1N=C2N1CCN(C)CC1,0.827% [at 35.3 µM],–
CCCCCCCCCC#N,9.82%,–
CCc1cc(Cl)c(OC)c(C(=O)NC[C@@H]2CCCN2CC)c1O,16.7% [at 35.3 µM],–
COc1ccccc1OCC(O)COC(N)=O (stereo not given),-14.5% [at 35.3 µM],–
Oc1ccccc1C=NCc1ccccc1,6.27% [at 35.3 µM],–
C=O,-6.25%,–

Structure (SMILES),cytotoxicity increase,Potency
CCCOCCC,-0.488%,–
CC(Oc1c(Cl)cccc1Cl)C1=NCCN1 (stereo not given),-3.94% [at 35.3 µM],–
O=C(O)[C@@H](O)[C@H](O)[C@H](O)[C@@H](O)C(=O)O,-1.38% [at 35.3 µM],–
Cc1c(-c2ccccc2)oc2c(C(=O)OCCN3CCCCC3)cccc2c1=O,9.85% [at 35.3 µM],–
CC(=O)Nc1ccc(C)c(Cl)c1,-8.07%,–
C=CC1CO1 (stereo not given),0.679%,–
CC1CN(c2ccccc2)NC1=O (stereo not given),-1.74%,–
CN1CCC[C@@H]1Cc1c[nH]c2ccc(CCS(=O)(=O)c3ccccc3)cc12,-5.55% [at 35.3 µM],–
CCCCC1CCC(=O)O1 (stereo not given),-9.92%,–
CC(C)=CCC[C@](C)(O)[C@@H]1CC=C(C)CC1,–,49 µM (active)
CCC(=O)Nc1ccc(O)cc1,-8.3% [at 35.3 µM],–
CCN(CC)CCNC(=O)COc1ccc(Cl)cc1,-1.68% [at 35.3 µM],–
CS(=O)(=O)c1ccc([C@@H](O)[C@@H](CF)NC(=O)C(Cl)Cl)cc1,9.64% [at 35.3 µM],–
CCOc1ccc(OCC)c(Cl)c1,19.6%,–
CCCCCCCCCCCCOCCOS(=O)(=O)O,–,54.9 µM (active)
CNCCC(Oc1ccccc1OC)c1ccccc1 (stereo not given),-0.901% [at 35.3 µM],–
NCCC(O)(P(=O)(O)O)P(=O)(O)O,-14.1% [at 35.3 µM],–
Nc1ccc2ccccc2c1S(=O)(=O)O,8.33%,–
Cn1cnc2c(F)c(Nc3ccc(Br)cc3Cl)c(C(=O)NOCCO)cc21,–,0.0379 µM (active)
CC(C)(C)c1ccc(OC(=O)c2ccccc2O)cc1,3.39%,–

# From PubChem BioAssay (Tox21)
